Source: PubChem BioAssay
MITF act: increases MITF-driven TRPM1 promoter luciferase signal | SK-MEL-5 TRPM1-promoter luciferase, 24 h; % of positive control, neutral wells = 0 | activation, % at 12.5 µM | actives 0.75% (n = 300,000);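 active means mean activation of at least 80% with every replicate also reaching 80%; inconclusive means mean reaches 80% but some replicate falls short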
esBAF inh: inhibitors of esBAF chromatin remodeling in mouse ES cells | Bmi1-luciferase knock-in reporter, 24 h; 100% = twice the neutral-well signal | reporter increase, % at 12.5 µM | actives 2% (n = 350,000) | AID 602393; in the data active means activation above about 40%; inconclusive means no clear call, values can overlap the other calls;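 further: a rise in the Bmi1 reporter signal indicates esBAF inhibition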
Statin myotox sup: suppressors of simvastatin-induced myotoxicity in C2C12 myotubes; ATP luminescence, 48 h; scaled: DMSO 0, geranylgeraniol control 100; rescue of ATP level, % at 7.49 µM; actives 0.78% (n = 330,000);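 active means mean ATP rescue above about 67%, or every replicate alone reaching that limit, limit read from the data, passing the limit was not always enough; inconclusive means no clear call, values can overlap the other calls; inactive means mean under the limit and some replicate under it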;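 further: myotubes were challenged with 10 µM simvastatin during compound exposure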
Wnt bcat act: activators of Wnt/beta-catenin signaling; Wnt/beta-catenin reporter cell assay, activator, plate reader; activation, % at 9.35 µM; actives 1.2% (n = 300,000); in the data active means activation above about 30%, passing the limit was not always enough; inconclusive means no clear call, values can overlap the other calls
A number is an active result; - = inactive; ? = inconclusive; . = no result given. Most compounds without a hit are left out; they make up all but 3% or so of the library.

SMILES | MITF act | esBAF inh | Statin myotox sup | Wnt bcat act
CCOc1cc(/C=N/NC(=O)N/N=C/c2ccc(O)c(OCC)c2)ccc1O | . | . | . | 48.6
CN1C(=O)/C(=C/C=C2\SCCN2C)N(C)C1=S | - | 66.2 | - | -
O=C(NCCOC(=O)c1ccccc1)c1ccc([N+](=O)[O-])cc1 | . | - | - | -
CC(C)Cc1cc(C(=O)Nc2cccnc2)no1 | . | 56.8 | - | -
O=C(N/N=C/c1cc(Br)c(Br)o1)c1ccc2c(c1)OCCO2 | . | 58 | - | 37
O=C(Nc1ccc(Br)c(Cl)c1)c1ccco1 | - | 52 | - | .
C=CCNc1nc(-c2ccc3c(c2)OCCO3)cs1 | - | - | - | 42
Cc1cccc(NC(=O)c2ccc3c(c2)OCCO3)c1 | - | - | - | -
CNC[C@@H]1Oc2ccc(N(C)C)cc2C(=O)N([C@H](C)CO)C[C@@H]1C | . | - | - | .
COc1ccccc1Nc1nc2ccccc2n1C | 92 | 65 | - | -
O=C1CN(C(=O)COC(=O)C23CC4CC(CC(O)(C4)C2)C3)c2ccccc2N1 | - | - | - | -
COc1ccc(-c2ccc3oc(-c4ccsc4)cc(=O)c3c2)cc1F | - | 45.1 | - | -
CS(=O)(=O)N(CC(=O)NCc1ccccc1)C1CCCCC1 | - | - | 120 | .
CN1C(=O)c2cc(NC(=O)c3ccc(C(F)(F)F)cc3)ccc2OC[C@@H]2O[C@H](CC(=O)NC3Cc4ccccc4C3)CC[C@H]21 | . | - | - | .
O=C(c1cccs1)N1CCN(c2nc3c(F)cc(F)cc3s2)CC1 | - | 43 | - | -
Cc1noc(C)c1NC(=O)Nc1ccc2c(c1)C(=O)N([C@@H](C)CO)C[C@H](C)[C@H](CN(C)Cc1ccccc1)O2 | . | - | - | .
Clc1cccc(-c2ccc3ncnc(NCc4cccs4)c3c2)c1 | - | - | - | 35
O=C(c1ccccc1)N1CCN(c2nc3ccc([N+](=O)[O-])cc3s2)CC1 | - | . | . | -
COc1ccc(S(=O)(=O)Nc2ccc3c(c2)CC(=O)N([C@H](C)CO)C[C@@H](C)[C@H](CN(C)S(=O)(=O)c2ccccc2)O3)cc1 | . | - | - | .
CCCCc1ccc(NC(=O)Nc2cccnc2)cc1 | - | 51 | - | -
C[C@H]1CN([C@@H](C)CO)C(=O)Cc2cc(NC(=O)CCCN(C)C)ccc2O[C@@H]1CN(C)S(=O)(=O)c1cn(C)cn1 | . | - | - | .
Cc1noc(C)c1C(=O)Nc1nc(-c2cc(F)ccc2F)cs1 | - | 74 | - | -
CN1CCCCN2[C@H](C1)[C@@H](c1ccc(-c3ccc(F)cc3)cc1)[C@@H]2CO | . | - | - | .
O=Cc1ccc(OCc2ccc3ccccc3c2)cc1 | 103 | 50 | - | -
CC(Sc1nncn1C)C(=O)Nc1ccc(N2CCCCC2)cc1 (stereo unspecified) | - | - | - | 34
SMILES | MITF act | esBAF inh | Statin myotox sup | Wnt bcat act
COc1cc(OC)c2c(=O)cc(-c3ccccc3)oc2c1 | - | - | - | 52
COc1c(O)cnn(-c2ccccc2)c1=O | . | . | . | -
O=C(Nc1ccccc1)O/N=C/c1ccc(F)cc1 | . | 48 | - | -
Cc1ccc(C=NNc2ccc([N+](=O)[O-])cn2)cc1 | 122 | . | . | -
CN(CC(=O)Nc1cccc(F)c1)C(=O)c1cccc2ccccc12 | - | - | - | -
COc1ccccc1N1CCN(/N=C/c2ccc(O)c(O)c2)CC1 | . | . | . | -
C[C@H](CO)N1C[C@H](C)[C@@H](CN(C)Cc2ccc(-c3ccccc3)cc2)Oc2ccc(NC(=O)c3ccncc3)cc2CC1=O | . | - | 124 | .
O=C(Nc1ncc(Cc2ccccc2)s1)C1COc2ccccc2O1 (stereo unspecified) | ? | 53 | - | .
O=C(c1ccccc1)c1cccc(NC(=O)c2ccco2)c1 | - | 66 | - | .
Cc1nnc(SCc2ccc3c(c2)OCO3)s1 | - | 51 | - | .
O=C1CCCN1CCCNc1ncnc2c1cnn2-c1ccc(Cl)cc1 | - | 42.4 | - | -
O=C(Nc1ccccc1Cl)C(=O)c1cn(CC(=O)N2CCOCC2)c2ccccc12 | 83 | 52 | - | 39
COc1ccc(CNC(=O)C[C@H]2C[C@H]3c4cc(NC(=O)CN(C)C)ccc4O[C@H]3[C@@H](CO)O2)cc1 | . | - | - | .
CCOC(=O)c1ccc(N2C(=O)CC(N3CCN(C/C=C/c4ccccc4)CC3)C2=O)cc1 (stereo unspecified) | - | - | 127 | -
Cn1nccc1-c1coc2c(C(=O)NCc3ccccc3)cccc12 | . | - | - | -
c1ccc(-c2ccc(-c3ccccc3)[nH]2)cc1 | - | 72 | - | -
CC(=O)n1c2ccccc2c2nc3ccccc3nc21 | - | 72 | - | .
COc1ccc(C(N)=O)cc1N | - | - | 130 | -
Cc1ccnc(NC(=O)c2cc([N+](=O)[O-])cc([N+](=O)[O-])c2)c1 | - | . | . | -
COc1cc(CCC(=O)OCc2nnc(-c3ccccc3)o2)cc(OC)c1OC | - | - | 104 | -
COc1ccc(C2CC(=O)Oc3c(C(CCN4CCCCC4)c4ccc(N(C)C)cc4)c(OC)cc(OC)c32)cc1 (stereo unspecified) | - | - | 121 | -
C[C@@H]1CN([C@@H](C)CO)C(=O)c2cc(NS(=O)(=O)c3cn(C)cn3)ccc2O[C@@H](C)CCCCO[C@@H]1CN(C)C(=O)CCC(F)(F)F | . | - | . | .
Cc1nc(SCc2ccccc2C#N)n[nH]1 | - | - | - | -
Cc1ccc(SCc2cn3ccccc3n2)cc1 | 96 | - | - | 33
COc1ccc(S(=O)(=O)N2CCN(C(=O)c3cccs3)CC2)cc1 | - | - | - | .
SMILES | MITF act | esBAF inh | Statin myotox sup | Wnt bcat act
O=C1c2ccccc2C(=O)N1CSc1nnc(Nc2ccccc2)s1 | - | . | . | -
CC(C)OC(=O)/C(=C/c1ccc2c(c1)c1ccccc1n2C)NC(=O)c1ccccc1 | - | . | . | -
C[C@H]1CCCCO[C@H](CN(C)C(=O)c2ccncc2)[C@@H](C)CN([C@@H](C)CO)C(=O)c2cc(NS(=O)(=O)c3ccc(Cl)cc3)ccc2O1 | . | - | . | .
CN(C)C(=O)c1cccc(-c2ccc3c(c2)[C@H]2[C@H](CCN2S(=O)(=O)c2ccccc2)[C@@H](CO)N3)c1 | . | - | - | .
C/C(=C\c1ccccc1)C(=O)Nc1nccs1 | - | ? | - | 52.3
Cn1c(C(=O)NCC2CCCO2)cc2oc3ccccc3c21 (stereo unspecified) | - | 76 | - | .
O=C(c1cc(COc2cccc3cnccc23)on1)N1CCCC(CCCO)C1 (stereo unspecified) | - | - | - | -
COc1ccc(C(CC(=O)Nc2nccs2)n2cccc2)cc1 (stereo unspecified) | - | 61 | - | .
CC=Cc1ccc2n(c1=O)C[C@H]1[C@H](CO)[C@@H](C(=O)N[C@H](C)c3ccccc3)[C@@H]2N1Cc1cccnc1 (mixture of isomers) | . | - | - | .
N/C(=N\OC(=O)c1ccc2c(c1)OCO2)c1cccc(Br)c1 | 116 | 67 | - | -
C[C@H](CO)N1C[C@H](C)[C@H](CN(C)S(=O)(=O)c2ccccc2F)Oc2cc(C#Cc3cccc(F)c3)ccc2S1(=O)=O | . | - | - | .
CC(C)NC(=O)Nc1ccc2c(c1)CC(=O)N([C@H](C)CO)C[C@@H](C)[C@@H](CN(C)C(=O)NC(C)C)O2 | . | - | - | .
CCC(=O)N(C)C[C@@H]1Oc2cc(-c3ccccc3C)ccc2S(=O)(=O)N([C@@H](C)CO)C[C@@H]1C | . | - | - | .
CO[C@H]1CN(C)C(=O)c2ccc(NC(=O)c3cc(C)on3)cc2OC[C@@H](C)N(C)C[C@@H]1C | . | - | - | .
Cc1cc(NC2CCCC2)n2ncc(-c3ccccc3)c2n1 | - | - | - | -
c1ccc2cc(OCc3nc4ccccc4[nH]3)ccc2c1 | - | 51 | - | .
Cc1csc(-c2coc3cc(O)cc(C)c3c2=O)n1 | - | 60 | - | -
